Records with an inconclusive call do not appear. Values without a mark were called inactive. The source made the active and inactive calls. Calls follow the shape of the dose curve; as a rule, active = well fitted curve in the direction sought with a large enough effect; inconclusive = small, poorly fitted or top-dose-only effect, or another doubt; inactive = no such curve, though single readings can be large or run the other way.
assay: Cell viability assay for measurement of the protective activity of small molecules against cell death caused by Zika virus infection in human astrocytes; settings: human astrocytes ZIKV-induced death, ATP luminescence, 72 h; series mostly up to 46.1 µM; protection from virus-induced death: at the top concentration
Description: National Center for Advancing Translational Sciences [NCATS] Johns Hopkins University School of Medicine Florida State University Assay Overview: Zika virus infection causes cell death in certain cell types including human neural progenitor cells (hNPCs), astrocytes, and astrocytoma cell line (SNB-19). This cell viability assay measures the ATP content (level) in human astrocytes using a luminescence readout that is proportional to viable cell numbers. Decrease in the luminescence signal after Zika virus infection indicates the cell death caused by Zika virus. Small molecule inhibitors […] the decreased luminescence signal after Zika virus infection, indicating the protective effect of that small molecule on the cell death caused by Zika virus infection. This observed protective effect of small molecules against Zika virus induced cell death may result from inhibition of virus replication or cellular response to the virus infection.
Assay Protocol Summary: The medium for astrocytes contains AM basal medium (ScienCell, Cat.# 1801), AGS (ScienCell, Cat.# 1801), 10% FBS, and 1% Pen/Strep. The ATP content assay kit (PerkinElmer, Cat.# 6016731) was used to determine cell viability. The reagent was reconstituted and prepared as described by the manufacturer. Cells were seeded in 384- or 1536-well assay plates and cultured at 37 C with 5% CO2 for 16 to 20 hours. The typical cell seeding density in the 1536-well plate assay is 350 cells/well in 3 ul medium for astrocytes in the tissue cultured treated/PDL coated plates. Compounds were added to cells and incubated for one hour before addition of ZIKV solution to cells (2 FFU/cell). After incubation at 37 C with 5% CO2 for 72 hours, the reagent mixture of the ATP content assay kit was added to each well, followed by incubation at room temperature for 10 minutes. The luminescence intensity of the assay plates was measured using a ViewLux plate reader (PerkinElmer). […] The percentage inhibitions of the decreased cell viability by small molecule inhibitors were then calculated.

| Structure (SMILES) | protection from virus-induced death | Potency |
| --- | --- | --- |
| O=C(Nc1ccc(C(=O)O)c(O)c1)c1ccccc1 | 1.26% | – |
| COc1cc(NC(C)CCCN)c2ncccc2c1 (stereo not given) | 2.41% | – |
| CC(=C(CCOC(=O)C(C)C)SSC(CCOC(=O)C(C)C)=C(C)N(C=O)Cc1cnc(C)nc1N)N(C=O)Cc1cnc(C)nc1N | -5.9% | – |
| COc1ccc(NC(=O)/C=C/c2ccc(Cl)cc2)cc1 | 7.03% | – |
| Cc1ccc(C(=O)c2ccc(CC(=O)O)n2C)cc1 | -3.13% | – |
| Cc1c(N)c(=O)n(-c2ccccc2)n1C | 1.04% | – |
| S=C(SSC(=S)N1CCCCC1)N1CCCCC1 | – | 7740 nM (active) |
| Cc1nc(N)sc1-c1ccnc(Nc2ccc(N3CCOCC3)cc2)n1 | 1.74% | – |
| O=C1c2ccccc2C(=O)c2c1ccc(O)c2O | -3.51% | – |
| NC1CCC(Nc2nc(Nc3ccc(C(=O)N4CCCCC4)cc3)c3ncn(-c4cccc(F)c4)c3n2)CC1 (stereo not given) | -10.1% | – |
| CC(C)Oc1ccc2c(=O)c(-c3ccccc3)coc2c1 | -5.36% | – |
| Cc1ccc([N+](=O)[O-])[c]2c1[O][Hg]2 | -10.2% | – |
| [O-][n+]1ccccc1SSc1cccc[n+]1[O-] | -9.35% [at 88.3 µM] | – |
| CC[n+]1c(-c2ccccc2)c2cc(N)ccc2c2ccc(N)cc21 | – | 1950 nM (active) |
| Oc1ccc([C@H]2CNCc3c2ccc(O)c3O)cc1O | 2.33% | – |
| O=C1CCC[C@@H]2[C@H]3CCCN4CCC[C@@H](CN12)[C@@H]34 | 3.66% | – |
| Nc1ccc2c(c1)CN1C(=O)c3ccccc3C1=N2 | -6.32% [at 23.8 µM] | – |
| O=C(O)[C@@H](c1ccc(OCc2ccc3ccccc3n2)cc1)C1CCCC1 | -1.24% | – |
| CC(C)(C)OC(=O)CN(Cc1ccc(Cl)cc1)Cc1ccc([N+](=O)[O-])s1 | 4.94% [at 88.3 µM] | – |
| CC(C)OC(=O)CCCC=CC[C@@H]1[C@H](C=C[C@@H](O)COc2cccc(C(F)(F)F)c2)[C@H](O)C[C@@H]1O | 16% | – |

| Structure (SMILES) | protection from virus-induced death | Potency |
| --- | --- | --- |
| O=c1cc(-c2ccccc2)oc2cc(O)cc(O)c12 | 0.394% | – |
| O=S(=O)(CC1CS1)c1ccc(Oc2ccccc2)cc1 (stereo not given) | -1.15% | – |
| COC1(CS(=O)c2ccccc2)CCN(CCc2c[nH]c3ccc(F)cc23)CC1 (stereo not given) | -3.55% | – |
| COc1cccc2c1C(=O)c1c(O)c3c(c(O)c1C2=O)C[C@@](O)(C(=O)CO)C[C@@H]3O[C@H]1C[C@H](N)[C@H](O[C@@H]2CCCCO2)[C@H](C)O1 | -3.67% | – |
| CC(O)=C(C#N)C(=O)Nc1ccc(C(F)(F)F)cc1 | -8.15% | – |
| c1ccc(CCNc2nc(-c3ccccc3)cs2)cc1 | -4.1% | – |
| c1ccc2[nH]c(-c3cscn3)nc2c1 | -4.09% | – |
| CC(C)N[C@@H]1CCn2c(=O)[nH]c3cccc(c32)[C@@H]1O | -5.21% | – |
| Cc1cccc(C#Cc2ccccc2)n1 | -0.738% | – |
| Nc1ncnc2c1ncn2[C@@H]1O[C@@H](CO)[C@H](O)[C@H]1O | 3.79% [at 23.8 µM] | – |
| CNC1[C@H](O)C(O[C@@H]2C(O)C(O[C@H]3O[C@H]([C@@H](C)NC)CC[C@H]3N)[C@@H](N)C[C@H]2N)OC[C@]1(C)O (stereo not given in full) | -0.423% | – |
| O=C1C(Cl)=C(NCCN2CCOCC2)C(=O)c2ncccc21 | -8.42% | – |
| COc1ccc(CC2=NN3C([C@@H](CCc4ccccc4)[C@@H](C)O)=NC(C)C3C(=O)N2)cc1OC (stereo not given in full) | -2.71% | – |
| CC(C)[C@H]1C(=O)N[C@H](CO)Cc2c[nH]c3cccc(c23)N1C | – | 1090 nM (active) |
| Nc1ccc(N=Nc2ccccc2)c(N)n1 | 3.1% | – |
| CC1=C(CO)C(=O)O[C@@H]([C@@H](C)[C@H]2CC[C@H]3[C@@H]4C[C@H]5O[C@]56[C@@H](O)C=CC(=O)[C@]6(C)[C@@H]4CC[C@]23C)C1 | -0.531% | – |
| O=S(=O)(O)CCSSCCS(=O)(=O)O | 4.4% | – |
| C[C@@H](O[C@H]1OCCN(Cc2n[nH]c(=O)[nH]2)[C@@H]1c1ccc(F)cc1)c1cc(C(F)(F)F)cc(C(F)(F)F)c1 | -9.91% | – |
| O=C(O)c1cccc(-c2noc(-c3ccccc3F)n2)c1 | -5.89% | – |
| Cc1nc(-c2ccc(OCC(C)C)c(C#N)c2)sc1C(=O)O | -4.48% | – |

Source: PubChem BioAssay AID1224856 (National Center for Advancing Translational Sciences (NCATS), 2016)
